Results as given in PubChem BioAssay.

Test: inhibitors of poly I:C-induced TLR3 signaling, primary screen, cell-based, poly I:C stimulus, luciferase, 10K MLSCN set (AID 602277)
Conditions: HEK293-TLR3 RL24 IRF3 luciferase reporter, at 10 µM, stronger effect = higher value;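 active = inhibition of the reporter signal at or above 50%; inactive = inhibition below 50%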

inhibition, inactive:
CCOC(=O)C1CCCN(C(=O)c2cc3c(=O)n4cccc(C)c4nc3n2C)C1 (stereo unspecified) 23.7%
COc1ccc(OC)c(S(=O)(=O)N2CCC(C(=O)NCc3ccccc3OC)CC2)c1 13.9%
CCOC(=O)N1CCN(C(=O)CSc2nnc(-c3cc(OC)cc(OC)c3)o2)CC1 29.1%
CCCC(=O)Nc1cnc(NC(=O)c2cccc(F)c2)cc1C -162%
COc1ccc2cc(C#N)c(SCC(=O)N3CCCC3)nc2c1 -5.53%
c1ccc(CC2CCN(C(c3cccs3)c3nnnn3C3CCCC3)CC2)cc1 (stereo unspecified) 20.3%
COc1ccc(-n2c(=O)c3c4c(sc3n3c(C)nnc23)CCCC4)cc1 19.4%
CN(C)S(=O)(=O)NC(c1ccccc1)c1ccccc1 21.8%
COc1ccc(C2=NOC(C(=O)NC3CCCCC3)C2)cc1OC (stereo unspecified) 20.1%
CCCCCC1CC(CC(=O)O)C(=O)O1 (stereo unspecified) 23.6%
CC(c1ccccc1)n1cnc2ccccc21 (stereo unspecified) 19%
COc1ccc(OC)c(C2C(C(=O)Nc3ccc(F)cc3)=C(C)Nc3nc(CCCO)nn32)c1 (stereo unspecified) 11.9%
Cn1c(=O)c2c(nc(Br)n2CCSc2nnnn2-c2ccccc2)n(C)c1=O 1.27%
O=C(Nc1ccc(S(=O)(=O)Nc2ccc(Cl)cc2)cc1)C1CCCO1 (stereo unspecified) -12.8%
Fc1ccccc1Cn1nnc2c(-n3ccnc3)ncnc21 -13.8%
O=C(c1ccc(Br)o1)N1CCN(c2ccc3nnc(-c4ccccc4)n3n2)CC1 -337%
